Structures are written as SMILES. Activity calls are given as the source filed them. Unless noted, the rule behind the calls is not given here.

The values that follow come from PubChem BioAssay.

Assay [1] can be described thus: anti-His antibody binders, primary screen, artefact control for SMM control protein annotation, biochemical, small-molecule microarray, 635 nm fluorescence (AID 1128).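 Note: score merges feature fluorescence with signal-to-noise for each printed compound spot.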 To be noted: anti-His Alexa647 antibody binding, higher = more signal.
In assay [2] the test system is Human papillomavirus type 1a E7 protein (residues 1-88). The assay can be described thus: HPV1a E7 small-molecule binders, primary screen, biochemical, small-molecule microarray, residues 1-88, 635 nm (AID 1129). As to conditions: small-molecule microarray binding, fluorescence 635 nm; higher = more signal.
For assay [3], the target named is Focal adhesion kinase 1 (Homo sapiens) (UniProt Q05397). Briefly: small-molecule microarray binders of FAK, primary screen, biochemical, 635/667 nm fluorescence, BSA, DTT (AID 1130).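 Note: composite of spot emission at 667 nm and signal to noise over triplicate slides.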 As to conditions: PTK2 binding, 635 nm fluorescence, higher = more signal.
The test system of assay [4] is Fibrinogen (Alexa647-labelled). Briefly: fibrinogen binders on compound microarrays, profiling panel, artefact control for SMM control-protein annotation, biochemical, small-molecule microarray, 635/667 nm fluorescence (AID 1131).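 Note: z-score merges 667 nm fluorescence with per-spot signal-to-noise over triplicate slides.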 To be noted: fibrinogen-A647 binding fluorescence, higher = more signal.
The target in assay [5] is Follistatin (Homo sapiens) (UniProt P19883). Briefly: follistatin binders on small-molecule microarrays, primary screen, biochemical, small-molecule microarray, 635/667 nm fluorescence (AID 1132). As to conditions: FST binding, 635 nm fluorescence, higher = more signal.
In assay [6] the target is Fibroblast growth factor 2 (Homo sapiens) (UniProt P09038). Briefly: FGF2 binders on small-molecule microarrays, primary screen, biochemical, small-molecule microarray, 635/667 nm fluorescence (AID 1133). As to conditions: small-molecule microarray binding, FGF2, fluorescence 635/667; higher = more signal.
Assay [7] can be described thus: mitochondrial membrane potential change in A549 cells, profiling panel, cell-based, JC-1 fluorescence, basal, 24 h, 100 nL (AID 1138).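 Note: A549 lung adenocarcinoma cells under basal conditions with no added stimulus; test concentration not given here.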 As to conditions: higher = more signal.
A further assay deals with Lefty1. The assay can be described thus: Lefty1 binders on small-molecule microarrays, primary screen, biochemical, small-molecule microarray, 635/667 nm fluorescence (AID 1139). To be noted: small-molecule microarray binding, fluorescence 635/667; higher = more signal.
For assay [8], the system named is wheat germ agglutinin (Triticum aestivum), Alexa647-labelled. Briefly: wheat germ agglutinin binders on compound microarrays, profiling panel, artefact control for SMM control-protein annotation, biochemical, small-molecule microarray, 635/667 nm fluorescence (AID 1140).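 Note: score merges 667 nm feature emission with signal to noise over triplicate slides.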 As to conditions: WGA-A647 binding, 635 nm fluorescence, higher = more signal.
The target in assay [9] is Luciferin 4-monooxygenase (Photinus pyralis) (UniProt P08659). Briefly: firefly luciferase enzyme inhibitors, primary screen, biochemical, luminescence, purified enzyme, 2006 set (AID 1141).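 Note: cell-free assay with purified firefly luciferase at 100 ng per well in PBS; test concentration not given here.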 To be noted: SteadyGlo luminescence, 30 min, higher = more signal, called active from +8 up or from −8 down.
For assay [10], the system named is Wnt5a (protein binding on small-molecule microarray). The assay can be described thus: Wnt5a binders on small-molecule microarray, primary screen, biophysical, 635/667 nm fluorescence (AID 1142).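 Note: fluorescence read at 667 nm with signal to noise per printed feature.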 To be noted: 635 nm fluorescence, higher = more signal.
Assay [11] in a line: cell viability in Huh7 cells, primary screen, cytotoxicity control for HCV replication inhibitor project, CellTiter-Glo luminescence, basal, 48 h (AID 1143).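 Note: Huh7 hepatoma cells carrying a hepatitis C replication reporter with no stimulus; test concentration not given here.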 To be noted: Huh7 HCV replicon, higher = more signal, called active from +8 up or from −8 down.
Assay [12] is described as follows: P. aeruginosa biofilm formation inhibitors, primary screen, PAO1 strain, BacTiter-Glo luminescence, LB-PBS (AID 1144). As to conditions: 12 h, higher = more signal.
The nature of assay [13]: CREB reporter modulators without forskolin, primary screen, cell-based, PC12, CRE-LacZ reporter, unstimulated (AID 1145). As to conditions: no forskolin, luminescence, 4.5 h, higher = more signal, called active from +8 up or from −8 down.
Assay [14] is described as follows: CREB reporter modulators under forskolin, primary screen, cell-based, PC12, CRE-LacZ reporter, forskolin-stimulated (AID 1146).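 Note: PC12 cells with 6xCRE LacZ reporter stimulated by forskolin 10 µM; beta-galactosidase reporter signal reflecting CREB driven transcription.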 As to conditions: luminescence, 4.5 h, higher = more signal, called active from +8 up or from −8 down.
In assay [15] the target is Streptavidin (Streptomyces avidinii) (UniProt P22629). The assay can be described thus: streptavidin binders on small-molecule microarray, primary screen, artefact control for SMM compound annotation, biophysical, 635/667 nm fluorescence (AID 1147).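 Note: signal reflects streptavidin binding to arrayed compounds as a control protein.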 To be noted: streptavidin binding, higher = more signal.
Assay [16] can be described thus: small-molecule binders of probe aInhba, primary screen, biochemical, small-molecule microarray, 635/667 nm fluorescence (AID 1148).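 Note: score merges 667nm spot fluorescence with signal-to-noise for antibody binding to printed compounds.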 To be noted: higher = more signal.
In assay [17] the target is Torsin-1A (Homo sapiens) (UniProt O14656). Briefly: torsin A binders from cell lysate, primary screen, small-molecule microarray, wild-type, 635/667 nm (AID 1149). As to conditions: COS7 hTOR1A-WT lysate, 635 nm fluorescence, higher = more signal.
Assay [18] shares this target. The assay can be described thus: small-molecule binders of mutant TOR1A in lysate, primary screen, cell lysate, small-molecule microarray, COS7 lysate, 635/667 nm fluorescence (AID 1150).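 Note: score pools 667 nm emission and signal to noise measuring lysate protein binding.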 To be noted: COS7 hTOR1A mutant lysate, 635 nm fluorescence, higher = more signal.
The test system of assay [19] is Sonic hedgehog protein (Shh). Briefly: small-molecule binders of Shh protein, primary screen, biochemical, small-molecule microarray, 635/667 nm fluorescence (AID 1151).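 Note: Shh protein binding to compounds spotted on small-molecule microarray slides; score combines spot fluorescence intensity with signal-to-noise across triplicate slides.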 To be noted: small-molecule microarray binding, 635 nm fluorescence; higher = more signal.

Sequence of Fibroblast growth factor 2 (Homo sapiens) (P09038 whole entry, looked up): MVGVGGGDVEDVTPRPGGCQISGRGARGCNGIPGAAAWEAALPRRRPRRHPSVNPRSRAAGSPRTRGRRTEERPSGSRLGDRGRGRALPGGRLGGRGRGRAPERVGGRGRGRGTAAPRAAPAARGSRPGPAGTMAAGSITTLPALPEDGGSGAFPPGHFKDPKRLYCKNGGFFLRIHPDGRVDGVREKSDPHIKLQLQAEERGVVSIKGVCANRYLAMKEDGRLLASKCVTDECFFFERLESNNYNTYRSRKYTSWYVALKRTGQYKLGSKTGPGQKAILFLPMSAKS
Sequence of Streptavidin (Streptomyces avidinii) (P22629 whole entry, looked up): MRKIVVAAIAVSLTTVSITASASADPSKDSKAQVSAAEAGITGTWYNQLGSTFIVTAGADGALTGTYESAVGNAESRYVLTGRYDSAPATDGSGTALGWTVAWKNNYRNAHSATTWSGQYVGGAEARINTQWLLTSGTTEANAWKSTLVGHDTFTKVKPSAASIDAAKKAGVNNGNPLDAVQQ
Sequence of Torsin-1A (Homo sapiens) (O14656 whole entry, looked up): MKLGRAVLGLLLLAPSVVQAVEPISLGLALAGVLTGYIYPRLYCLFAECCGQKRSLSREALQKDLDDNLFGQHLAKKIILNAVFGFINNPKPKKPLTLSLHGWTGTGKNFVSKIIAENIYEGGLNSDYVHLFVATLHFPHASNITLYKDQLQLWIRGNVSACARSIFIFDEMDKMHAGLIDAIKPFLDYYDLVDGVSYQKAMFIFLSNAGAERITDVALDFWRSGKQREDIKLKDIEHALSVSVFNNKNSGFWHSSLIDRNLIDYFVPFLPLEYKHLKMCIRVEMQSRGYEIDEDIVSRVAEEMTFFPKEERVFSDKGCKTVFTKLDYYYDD
Sequence of Luciferin 4-monooxygenase (Photinus pyralis) (P08659 whole entry, looked up): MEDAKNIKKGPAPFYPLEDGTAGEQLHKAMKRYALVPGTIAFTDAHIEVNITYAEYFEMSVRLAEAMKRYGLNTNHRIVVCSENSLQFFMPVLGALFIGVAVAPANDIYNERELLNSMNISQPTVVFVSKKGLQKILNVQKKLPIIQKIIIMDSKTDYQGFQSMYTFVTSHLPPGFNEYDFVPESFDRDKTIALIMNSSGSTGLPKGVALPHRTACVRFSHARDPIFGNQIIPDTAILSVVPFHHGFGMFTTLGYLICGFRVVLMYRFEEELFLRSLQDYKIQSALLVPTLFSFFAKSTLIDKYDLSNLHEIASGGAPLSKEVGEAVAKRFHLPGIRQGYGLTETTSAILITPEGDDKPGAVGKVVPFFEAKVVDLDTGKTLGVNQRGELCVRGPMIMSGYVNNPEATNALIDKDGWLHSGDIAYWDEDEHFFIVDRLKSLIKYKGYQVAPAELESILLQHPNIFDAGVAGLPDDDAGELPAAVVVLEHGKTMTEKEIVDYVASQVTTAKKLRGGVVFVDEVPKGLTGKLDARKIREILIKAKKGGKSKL
Sequence of Focal adhesion kinase 1 (Homo sapiens) (Q05397 whole entry, looked up): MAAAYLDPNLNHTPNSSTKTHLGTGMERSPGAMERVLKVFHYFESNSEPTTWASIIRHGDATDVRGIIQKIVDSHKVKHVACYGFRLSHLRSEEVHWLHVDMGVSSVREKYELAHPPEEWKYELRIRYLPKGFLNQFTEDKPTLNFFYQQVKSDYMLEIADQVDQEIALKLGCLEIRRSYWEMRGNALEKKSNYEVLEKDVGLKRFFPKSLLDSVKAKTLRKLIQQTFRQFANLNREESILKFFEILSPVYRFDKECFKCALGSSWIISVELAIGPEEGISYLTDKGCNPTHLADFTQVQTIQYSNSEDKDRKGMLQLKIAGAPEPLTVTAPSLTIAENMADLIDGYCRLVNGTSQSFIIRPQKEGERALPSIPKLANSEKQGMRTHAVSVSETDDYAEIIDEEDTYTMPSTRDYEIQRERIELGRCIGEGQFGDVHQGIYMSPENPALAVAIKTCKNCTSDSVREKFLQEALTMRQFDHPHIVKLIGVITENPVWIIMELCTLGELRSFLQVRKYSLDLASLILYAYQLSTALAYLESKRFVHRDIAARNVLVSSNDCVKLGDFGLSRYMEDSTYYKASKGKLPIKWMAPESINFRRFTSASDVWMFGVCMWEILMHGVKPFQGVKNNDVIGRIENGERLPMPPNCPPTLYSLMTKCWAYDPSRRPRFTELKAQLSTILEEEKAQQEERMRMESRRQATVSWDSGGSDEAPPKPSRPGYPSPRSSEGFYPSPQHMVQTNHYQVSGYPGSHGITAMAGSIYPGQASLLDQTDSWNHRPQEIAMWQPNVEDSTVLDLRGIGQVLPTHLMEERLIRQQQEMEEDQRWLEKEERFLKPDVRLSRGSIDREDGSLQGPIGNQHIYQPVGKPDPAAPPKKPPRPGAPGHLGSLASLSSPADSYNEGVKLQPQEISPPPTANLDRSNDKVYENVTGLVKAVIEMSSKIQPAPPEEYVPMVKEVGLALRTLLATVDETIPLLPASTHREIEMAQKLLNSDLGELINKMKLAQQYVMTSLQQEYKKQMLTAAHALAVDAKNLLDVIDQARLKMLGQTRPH
Sequence of Follistatin (Homo sapiens) (P19883 whole entry, looked up): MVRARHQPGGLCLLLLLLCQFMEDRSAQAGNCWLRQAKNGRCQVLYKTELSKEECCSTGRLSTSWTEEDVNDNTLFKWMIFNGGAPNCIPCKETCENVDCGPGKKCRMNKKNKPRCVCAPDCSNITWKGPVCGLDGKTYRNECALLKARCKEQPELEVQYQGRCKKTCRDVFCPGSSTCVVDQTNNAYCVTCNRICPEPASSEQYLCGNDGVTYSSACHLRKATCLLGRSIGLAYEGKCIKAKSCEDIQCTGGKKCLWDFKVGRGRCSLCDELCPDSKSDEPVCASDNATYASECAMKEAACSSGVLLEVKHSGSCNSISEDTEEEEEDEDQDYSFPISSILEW

On to `Cc1ccc(S(=O)(=O)N2CC(C(=O)O)=CCC2c2ccccc2)cc1` (stereo not given), for which the composite z-score in assay [1] was -0.67; in assay [2] it was -0.2; in assay [3], 0.223; in assay [4] it was -0.275; in [5] it was -1.22; in assay [6], -1.14. Besides, the composite z-score in the assay on Lefty1 was -0.946; in assay [8] it was 0.0972; in assay [10] it was -0.0669; in assay [15], -0.134; in assay [16], -0.128; in the assay with Torsin-1A (Homo sapiens) [17], 1.08. Moreover, the figures for the composite z-score (in the assay with Torsin-1A (Homo sapiens) [18]; in assay [19]) were -0.307 and -0.861, respectively. The z-score was -1.33 in [7]; 1.52 (inactive) in assay [9]; 0.0982 (inactive) in assay [11]; -0.153 (inactive) in assay [12]; -0.266 (inactive) in [13]; 0.222 (inactive) in [14].

As for `CC(c1ccccc1)C(O)C1C=CC2C(=O)N(Cc3ccccc3)C(=O)C2N1n1cnnc1` (stereo not given), the composite z-score came out at 0.509 in assay [1]; 0.914 in assay [2]; 0.146 in [3]; 0.654 in assay [4]; 0.374 in assay [5]; 0.408 in assay [6]. Further, the composite z-score was -0.133 in the assay with Lefty1; 0.532 in assay [8]; 0.0618 in [10]; 0.705 in assay [15]; -0.145 in assay [16]; 0.327 in the assay with Torsin-1A (Homo sapiens) [17]. Moreover, the values for the composite z-score (with Torsin-1A (Homo sapiens) [18]; in assay [19]) were 0.358 and -0.506, respectively. Also, the z-score in [7] is -1.27; in [9], 1.52 (inactive); in assay [11] it was -0.0357 (inactive); in assay [12], 0.144 (inactive); in assay [13] it was -0.172 (inactive); in assay [14] it was 0.945 (inactive).

For `C=C(C(=O)CC[C@@H](OC(=O)c1cccnc1)c1ccc(OCCO)cc1)C(C)C`, the composite z-score in [1] is 0.222; in assay [2], 0.314; in assay [3], -0.17; in assay [4], -0.0579; in assay [5], 1.43; in [6], 1.16. Also, the composite z-score in the assay on Lefty1 is 1.21; in assay [8] it was 0.752; in [10], 0.725; in [15] it was -0.136; in assay [16] it was -0.128; with Torsin-1A (Homo sapiens) [17], 0.0998. Further, the composite z-score with Torsin-1A (Homo sapiens) [18] came to 0.97; in [19], 1.58. Besides, the z-score was -0.358 in [7]; -3.48 (inactive) in assay [9]; -8.32 (active) in assay [11]; 0.118 (inactive) in [12]; 20 (active) in assay [13]; 0.12 (inactive) in assay [14].

Take `[N-]=[N+]=NCc1ccccc1C[C@]1(C(=O)N2CCOCC2)N=C(c2ccc(OCCCO)cc2)O[C@H]1c1ccccc1`: the composite z-score in [1] is 1.22; in assay [2] it was 0.672; in [3], -0.0665; in [4], 0.909; in assay [5], 0.826; in assay [6] it was 0.816. For the same compound, the composite z-score with Lefty1 worked out at 0.0094; in [8] it was 0.359; in assay [10] it was 0.258; in [15], 0.981; in assay [16] it was 0.0091; with Torsin-1A (Homo sapiens) [17], 0.0039. Also, the composite z-score with Torsin-1A (Homo sapiens) [18] was 0.348; in assay [19], -0.147. Besides, the z-score is 0.078 in assay [7]; 0.4 (inactive) in [9]; -5.35 (inactive) in [11]; -0.764 (inactive) in assay [12]; 0.391 (inactive) in [13]; -1.5 (inactive) in assay [14].

Take `CC(C)CNC(=O)[C@@]1(C)c2ccccc2C(=O)N(C(C)C)[C@H]1c1ccc(CO)cc1`: the composite z-score was -0.105 in assay [1]; -1.79 in assay [2]; 0.175 in assay [3]; -1.07 in assay [4]; -0.0856 in [5]; -0.379 in [6]. For the same compound, the composite z-score was -0.353 with Lefty1; -0.148 in assay [8]; -0.16 in [10]; -1.36 in assay [15]; -0.187 in assay [16]; -0.633 with Torsin-1A (Homo sapiens) [17]. Besides, the values for the composite z-score (with Torsin-1A (Homo sapiens) [18]; in assay [19]) were -1.63 and -0.542, respectively. Also, the z-score in [7] is -0.265; in [9], 0.691 (inactive); in assay [11], 1.09 (inactive); in assay [12] it was 0.15 (inactive); in [13] it was -0.179 (inactive); in assay [14], -0.568 (inactive).

Turning to `O=C(NCCN1CCOCC1)[C@@H]1c2ccccc2C(=O)N(Cc2cc(F)cc(C(F)(F)F)c2)[C@H]1c1ccc(CO)cc1`, the composite z-score is 0.195 in assay [1]; 0.0794 in assay [2]; 0.205 in assay [3]; -0.732 in assay [4]; 0.687 in assay [5]; -0.77 in assay [6]. The composite z-score is 0.314 in the assay on Lefty1; -0.254 in assay [8]; -0.33 in assay [10]; -0.78 in assay [15]; 0.422 in [16]; 0.543 in the assay with Torsin-1A (Homo sapiens) [17]. Also, the composite z-score turned out to be 0.165 in the assay with Torsin-1A (Homo sapiens) [18] and 1.76 in [19]. For the same compound, the z-score is 2.17 in assay [7]; -0.183 (inactive) in assay [9]; -0.269 (inactive) in assay [11]; 0.153 (inactive) in [12]; 0.378 (inactive) in assay [13]; 0.0284 (inactive) in assay [14].
